The whole screen tested about 410,000 compounds, of which about 18,000 (4.4%) were called active. Another 7% or so got no clear call; they are omitted. Many of the other results were omitted from the sample, so actives are more common in it than they were. Values without a mark were called inactive. No stated cut-off is given here; in the data, active means activity change below about -60%; inconclusive means no clear call, values can overlap the other calls; inactive means above about -39%.
On the % scale 0 is the no-effect control and ±100 the full control effect.

The nature of this test: qHTS Assay for inhibitors of the human cytomegalovirus (HCMV). To be noted: HFF cells, HCMV-luciferase reporter, 72 h; at 57.5 µM; stronger effect = lower value. Summed up: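 Two compound doses tested in HFFs infected with HCMV-luciferase, MOI 1 PFU/cell, 72 h at 37C. Lysate luminescence read with OneGlo; data normalized against buffer-only and 10uM Salinomycin inhibitor controls.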
Background: qHTS replaces the single test concentration by a dilution series.
`COc1ccccc1N(CC(=O)N/N=C(\C)c1ccccc1O)S(=O)(=O)c1ccc(C)cc1`: the activity change, negative = inhibition was -68.7% (active).

For the compound `CC(=O)c1ccc(S(=O)(=O)NCCC(=O)N2CCN(c3ccccn3)CC2)cc1`, the activity change, negative = inhibition was 60.8%.

For `CCc1ccccc1NC(=O)/C(=C/c1ccccc1)c1ccccc1`, the activity change, negative = inhibition was -13.4%.

Take `COc1ccc(-c2nc(SCC(=O)N3CCCCC3C)n[nH]2)cc1` (stereo not drawn): the activity change, negative = inhibition was 1.78%.

`Cc1ccc(C2C=C(c3ccc(Cl)cc3)Nc3nc(NC(=O)CCC(=O)O)nn32)cc1` (stereo not drawn): the activity change, negative = inhibition was -19.9%.

For the compound `COc1ccc(-c2csc(NC(=O)c3ccc(N4C(=O)CCC4=O)cc3)n2)cc1OC`, the activity change, negative = inhibition is -70.7% (active).

For `O=C(CSc1nc(-c2cccc(F)c2)[nH]c1-c1ccccc1)Nc1ccc2c(c1)OCO2`, the activity change, negative = inhibition is -87.5% (active).

As to `CC(C)n1ncc2c(C(=O)Nc3ccc(CC#N)cc3)cc(C3CC3)nc21`, the activity change, negative = inhibition is 30.4%.

Consider `CCCNC(=O)c1ccc(N2CCC3(CC2)CC(c2ccc(Cl)cc2)=NO3)c([N+](=O)[O-])c1`, for which the activity change, negative = inhibition was -72.5% (active).

Regarding `CC(C)NC(=O)N1CCN(c2ccncc2S(=O)(=O)N2CCCCC2)CC1`, the activity change, negative = inhibition is 9.43%.

`Cc1cc2nnc(SCC(=O)N3CCN(c4ccccc4)CC3)n2c(N)n1`: the activity change, negative = inhibition was 2.88%.

In the case of `Cc1ccc(CSc2nc3ccsc3c(=O)n2CCC(C)C)cc1`, the activity change, negative = inhibition is -15.8%.

Take `CC(=O)c1ccc(NC(=O)CCc2nc(-c3ccc(C)cc3)no2)cc1`: the activity change, negative = inhibition was 2.06%.

On to `CCS(=O)(=O)N1CCc2cc(C(=O)NCc3ccc(OC)cc3)ccc21`, for which the activity change, negative = inhibition was 21.8%.

In the case of `CCN1/C(=C\c2ccc3ccccc3[n+]2CC)Sc2cc(C)ccc21`, the activity change, negative = inhibition was -99.8% (active).

Regarding `O=C(Nc1nnc(C2COc3ccccc3O2)o1)c1ccc(F)cc1` (stereo not drawn), the activity change, negative = inhibition was -81.3% (active).

As to `COCC(C)n1c(SCC(=O)NC2CCCCC2C)nc2ccccc2c1=O` (stereo not drawn), the activity change, negative = inhibition was -19.2%.

On to `O=C1COCc2ccc(-c3cc4ccccc4o3)cc2N1CC1CC1`, for which the activity change, negative = inhibition is -2.65%.

Regarding `Cc1nn(C(C)C(=O)NCCc2ccccc2)c(=O)c2c1sc1ccccc12` (stereo not drawn), the activity change, negative = inhibition is -39.3%.

Turning to `COc1ccnc(Oc2ccccc2)c1-c1ncn[nH]1`, the activity change, negative = inhibition was -36.6%.

For the compound `CO/N=C/CC(=O)c1ccc(OC)cc1`, the activity change, negative = inhibition was -35.1%.

For `CCCCN(C)CCCNC(=O)CN1N=C(c2ccc(OC)cc2)CCC1=O`, the activity change, negative = inhibition is -26.4%.

`O=C(Cn1c(-c2cccs2)cc2ccccc21)NCCc1ccc(Cl)cc1`: the activity change, negative = inhibition is -112% (active).

For `CCc1cccc(CC)c1NC(=O)Cn1c(=O)c(-c2cc(C)ccc2NC(C)=O)nc2ccccc21`, the activity change, negative = inhibition was -4.17%.

As to `COc1ccc(CCC(=O)NCCc2csc(-c3ccc(Cl)cc3)n2)cc1`, the activity change, negative = inhibition was 7.81%.

For `COc1cccc(NC(=O)c2csnn2)c1`, the activity change, negative = inhibition is 24.9%.

In the case of `CCOc1cccc(NC(=O)c2ccc(F)c(S(=O)(=O)N(CC)c3cccc(C)c3)c2)c1`, the activity change, negative = inhibition is -33.3%.

In the case of `Fc1ccc(Nc2nnns2)cc1`, the activity change, negative = inhibition was 21.3%.

For `O=C(Cn1cc(SCc2cccc(Cl)c2)c2ccccc21)N1CCCCC1`, the activity change, negative = inhibition is 24.5%.

`Cc1ccc2cc(CCNC(=O)c3ccc4c(c3)OCO4)c(=O)[nH]c2c1`: the activity change, negative = inhibition was -60.5% (active).

In the case of `Cc1ccc(CN2CCNC(=O)C2CC(=O)NCc2csc(C(C)C)n2)cc1` (stereo not drawn), the activity change, negative = inhibition was 6.06%.

Consider `CCOC(=O)c1sc(-c2cccc([N+](=O)[O-])c2)cc1N`, for which the activity change, negative = inhibition is 0.0939%.

Regarding `COc1ccc(S(=O)(=O)c2cn(C)c3cc(N4CCCCC4)c(F)cc3c2=O)cc1`, the activity change, negative = inhibition is -2.52%.

`COc1ccccc1Nc1ncc(C(C)=O)c(C)n1`: the activity change, negative = inhibition was 16.2%.

On to `CC[C@H](C)C(=O)N[C@H]1CCCN1C(=O)/C=C/c1ccccc1`, for which the activity change, negative = inhibition is -28.4%.

As to `COc1ccc(C)cc1NC(=O)CSc1nnc2ccc(-c3ccccn3)nn12`, the activity change, negative = inhibition is -16.1%.

On to `O=C(CS(=O)(=O)c1cccc2nsnc12)N1CCN(c2cccc(Cl)c2)CC1`, for which the activity change, negative = inhibition was -13.3%.

As for `CC1CCN(c2ccc([N+](=O)[O-])c(SCCO)c2)CC1`, the activity change, negative = inhibition is -72.7% (active).

Take `CC(=O)c1sc(N2C(=O)c3oc4ccccc4c(=O)c3C2c2ccc(C)cc2)nc1C` (stereo not drawn): the activity change, negative = inhibition is 24.4%.

Consider `O=C(Nc1ncc2c(n1)-c1ccccc1OC2)c1ccc(Cl)cc1`, for which the activity change, negative = inhibition was 16.2%.

On to `O=C(CSc1n[nH]c(-c2ccccc2)n1)N1CCCCC1`, for which the activity change, negative = inhibition was 61.5%.

Regarding `CCCC(NCC(=O)Nc1ccccc1C(=O)NC1CC1)c1ccccc1` (stereo not drawn), the activity change, negative = inhibition was -16.1%.

As for `Cc1cccc(N2CCN(C(=O)c3cc4c(=O)oc5ccccc5c4s3)CC2C)c1` (stereo not drawn), the activity change, negative = inhibition is 1.15%.

Regarding `COc1ccccc1OCCCn1c(-c2ccc(Cl)cc2)nc2ccccc2c1=O`, the activity change, negative = inhibition is 39.4%.

Regarding `CCOc1ccccc1Nc1nnc(SCC(=O)Nc2cc(C)on2)s1`, the activity change, negative = inhibition is 45.8%.

Regarding `Cc1ccc(C)c(S(=O)(=O)c2nnn3c2nc(N2CCOCC2)c2sccc23)c1`, the activity change, negative = inhibition is 28.6%.

As for `O=C(Cc1cccs1)N(CC1CCCO1)C1(C(=O)NC2CCCCC2)CCCCC1` (stereo not drawn), the activity change, negative = inhibition was -20.9%.

As for `O=C1C=C(c2ccnc3cc(Cl)ccc23)C[C@@H](c2ccc3c(c2)OCO3)C1`, the activity change, negative = inhibition was -66.7% (active).

As for `CCc1cccc(NC(=O)c2cc(-c3ccccc3)n[nH]2)c1`, the activity change, negative = inhibition is 46.1%.

Consider `COc1ccc(C(=O)NN2C(=O)C3C(c4ccccc4)C=CC(c4ccccc4)C3C2=O)cc1` (stereo not drawn), for which the activity change, negative = inhibition was -63% (active).

Consider `COc1cccc(C(CC(=O)NCCN2CCOCC2)NS(=O)(=O)c2ccc(C)cc2)c1OC` (stereo not drawn), for which the activity change, negative = inhibition was -35.5%.

As to `Cc1cc(C)cc(OCC(=O)Nc2c(C(=O)c3ccccc3)oc3ccccc23)c1`, the activity change, negative = inhibition is 0.353%.

On to `COc1cc2c(C(=O)N(C)c3cc(Cl)ccc3OC)cn(C)c(=O)c2cc1OC`, for which the activity change, negative = inhibition was -37.5%.

Take `COc1ccc(NC(=O)C(CC(C)C)NS(=O)(=O)c2ccc3c(c2)CCN3C(C)=O)cc1OC` (stereo not drawn): the activity change, negative = inhibition was -16%.

For `Clc1ccc(-n2nnnc2-c2cnc(-c3ccccn3)nc2-c2cccs2)cc1`, the activity change, negative = inhibition is -103% (active).

As to `COc1ccc(-c2[nH]c3c(c2-c2c(-n4cccc4)n(C)c(=O)n(C)c2=O)c(=O)n(C)c(=O)n3C)cc1`, the activity change, negative = inhibition is 12.5%.

For the compound `Cc1ccc(S(=O)(=O)NCC(=O)OCC(=O)N2CCc3ccccc32)cc1`, the activity change, negative = inhibition is -5.73%.

On to `COc1cc(OC)c(C(=O)NNC(=O)c2ccccc2-n2cccc2)cc1OC`, for which the activity change, negative = inhibition is -25.6%.

For `CCN(CC)CCNC(=O)c1cc2c(=O)oc3ccc(C)cc3c2s1`, the activity change, negative = inhibition was 3.23%.

As for `COc1ccc2c(c1)Cc1sc(NC(=O)c3ccccc3Br)nc1-2`, the activity change, negative = inhibition was -70.4% (active).

On to `Cc1ccccc1OCCOc1ccc([N+](=O)[O-])cc1/C=N/n1cnnc1`, for which the activity change, negative = inhibition is -98.2% (active).

On to `CCOc1ccc(NC(=O)CN(Cc2ccccc2)S(=O)(=O)c2ccc(Cl)cc2)cc1`, for which the activity change, negative = inhibition was 2.3%.

As for `Cc1cccc(OCC(=O)NCCNC(=O)c2cccnc2)c1`, the activity change, negative = inhibition is -66.9% (active).

Take `O=C(/C=C/c1ccc(Cl)c([N+](=O)[O-])c1)c1cccnc1`: the activity change, negative = inhibition is -80.5% (active).

Take `COC(=O)[C@H]1[C@H](CO)[C@H]2Cn3c(cccc3=O)[C@H]2N1CC1CC1`: the activity change, negative = inhibition is 3.17%.

`Cc1ccccc1CN1C[C@@H]2C[C@@H](c3cn(C)nc3-c3ccccc3)N3CCC[C@@]23C1=O`: the activity change, negative = inhibition is 32.8%.

As for `Cc1oc(-c2ccccc2)nc1Cn1c(SCc2cccc(C(F)(F)F)c2)nc2cccnc21`, the activity change, negative = inhibition was -23.2%.

Consider `CCOCCN(C=O)c1cccc(OC)c1`, for which the activity change, negative = inhibition was 18%.

Consider `O=C(NNc1nc(N2CCCC2)nc(N2CCCC2)n1)c1ccccc1`, for which the activity change, negative = inhibition was -66.4% (active).

With `CCOC(=O)CSC1=Nc2ccccc2C2=NC(CCC(=O)NCc3ccc(F)cc3)C(=O)N12` (stereo not drawn), the activity change, negative = inhibition is -5.13%.

As for `Cn1ncc2c(Nc3cccc4ccccc34)ncnc21`, the activity change, negative = inhibition is 87.3%.

Regarding `COC(=O)c1nc2n(n1)C(c1ccc([N+](=O)[O-])cc1)C(C(=O)Nc1ccc(Cl)cc1)=C(C)N2` (stereo not drawn), the activity change, negative = inhibition was 5.33%.

For the compound `CCN1CCN(CCCNC(=O)c2cnn(-c3ccc(C)cc3C)c2C2CCN(C(=O)OC(C)(C)C)CC2)CC1`, the activity change, negative = inhibition is -13.5%.

Take `CCN1C(=O)C(C(=O)NC(C)c2ccccc2)C2CC1(C)Oc1ccccc12` (stereo not drawn): the activity change, negative = inhibition is -37%.

Take `CCn1c(CC(=O)Nc2ccc(C)cc2)nnc1SCC(=O)Nc1nc(C)cs1`: the activity change, negative = inhibition is 28.7%.

Regarding `COc1ccc(NC(=O)C2(C)Cc3c(-c4ccc(C(N)=O)cc4)ccnc3O2)cc1` (stereo not drawn), the activity change, negative = inhibition is 32.9%.

For `CC(NCCc1ccc(S(N)(=O)=O)cc1)C(=O)NCc1ccccc1` (stereo not drawn), the activity change, negative = inhibition was -27.8%.

Turning to `Cc1cc(C)nc(N2C(=O)CC(Cc3ccccc3)C2=O)n1` (stereo not drawn), the activity change, negative = inhibition was -1.22%.

As for `CCc1ccc(NC(=O)C2CCCN2S(=O)(=O)c2ccc3nc(-c4ccccc4)[nH]c3c2)cc1` (stereo not drawn), the activity change, negative = inhibition was -18.7%.

On to `CCc1ccccc1NC(=O)Cc1ccc(NC(=O)N2CCCCc3ccccc32)cc1`, for which the activity change, negative = inhibition was 18.7%.

On to `Cc1[nH]c2ccccc2c1C(=O)COC(=O)c1c(-c2ccccc2)noc1C`, for which the activity change, negative = inhibition is -67.3% (active).

On to `CC(=O)NC(CC(=O)Nc1ccc(S(=O)(=O)N2CCOCC2)cc1)c1ccccc1` (stereo not drawn), for which the activity change, negative = inhibition is 0%.

In the case of `CCOc1ccccc1N1CN(Cc2ccccc2)CNC1=S`, the activity change, negative = inhibition was -2.1%.

Turning to `COc1cccc(CNC(=O)CCC(=O)N2CC3CCCN3c3ccccc32)c1` (stereo not drawn), the activity change, negative = inhibition is -5.74%.

As for `Cc1cc(C)cc(NC(=O)CSc2oc(-c3ccccc3)nc2S(=O)(=O)c2ccc(Cl)cc2)c1`, the activity change, negative = inhibition was -2.05%.

As for `Cc1ccc(-n2nc(CO)c(C(=O)NCCc3ccccc3)n2)cc1`, the activity change, negative = inhibition is 18.9%.

Regarding `COc1cccc(NC(=O)C2C(c3ccccc3)C2(Cl)Cl)c1` (stereo not drawn), the activity change, negative = inhibition is -32.5%.

Turning to `CC(O)(c1cccc(F)c1)c1nc(-c2ccc3c(c2)OCO3)cs1` (stereo not drawn), the activity change, negative = inhibition was -11.8%.

The record behind these values is PubChem BioAssay AID1259415 (National Center for Advancing Translational Sciences (NCATS), 2018).
